Hit rate of the full screen: of about 300,000 compounds, about 37,000 (12%) were called active. The full list was thinned out, with actives kept by preference. Unmarked numbers belong to inactive results. Cut-off read from the data, not from the text of the source: active = max response mostly above about 13% (no sharp cut-off); inactive = mostly below about 14%.
test: Cycloheximide Counterscreen for Small Molecule Inhibitors of Shiga Toxin; conditions: cell reporter, cycloheximide protein synthesis inhibition counterscreen; stronger effect = higher value; note: read at 38.3 µM for the half of the compounds with a filed dose; 0% is about no effect

SMILES	max response
Cc1ccc(NN=C2C(=O)OC(C)(C)OC2=O)c(C)c1	52% (active)
CCN(CC)c1ccc2c(Nc3ccccc3)c(C=O)c(=O)oc2c1	17.7% (active)
CCOC(=O)CN(C)Cc1c[nH]c2ccccc12	0.657%
CCOC(=O)c1ccccc1NC(=O)COC(=O)CCC(=O)N1CCOCC1	-1.15%
O=C(CSc1nc2ccccc2o1)N1CCN(c2ccccc2)CC1	-3.14%
CCCn1nnnc1NC(=O)COc1ccc(Cl)cc1C	14.6%
CC(=NCC1CCCO1)c1c(O)n(-c2ccccc2)c(=O)[nH]c1=O (stereo not given)	4.02%
COCCNC(=O)c1ccccc1-c1nc(-c2ccccc2Cl)no1	28.8%
CCOc1ccccc1Nc1ccc2nonc2c1[N+](=O)[O-]	-3.05%
CC[n+]1c(C)n(-c2ccccc2)c2ccc(NC(C)=O)cc21	8.88%
COc1ccc(/C=C/c2nnc(NC(=O)C(C)C)s2)cc1	13.9% (active)
O=Cc1c(NCCc2cccc(F)c2)c2ccccc2[nH]c1=O	0.988%
O=C(CSc1nnc2ccc(-c3ccncc3)nn12)N1CCCCC1	-4.64%
CSc1ccc(C(=O)C2CCCN(C(=O)c3ccc(C)nc3)C2)cc1 (stereo not given)	-0.923%
O=C(OCC1O[C@@H](OC(=O)c2cc(O)c(O)c(O)c2)[C@@H](OC(=O)c2cc(O)c(O)c(O)c2)[C@@H](OC(=O)c2cc(O)c(O)c(O)c2)[C@@H]1OC(=O)c1cc(O)c(O)c(O)c1)c1cc(O)c(O)c(O)c1 (stereo not given in full)	-3.49%
CCn1c(=O)c2ccccc2n(CC(=O)N2CCCc3ccccc32)c1=O	-2.55%
CCCc1cc(=O)n2[nH]c(C)c(-c3ccc(Cl)cc3)c2n1	-2.56%
COc1ccc(NC(=O)N2CCCC2C(=O)NCc2ccccc2Cl)cc1 (stereo not given)	-3.43%
Cc1nccn1CC(=O)N/N=C/c1ccc(O)c(O)c1	-1.27%
Cc1cc(=O)n2nc(N3CCC(C(=O)Nc4c(F)c(F)c(F)c(F)c4F)CC3)sc2n1	4.09%
COc1ccc(NC(=O)c2sc3nc(C)nc(N4CCN(c5ccccn5)CC4)c3c2C)c(OC)c1	-5.96%
COC(=O)c1ccc(Oc2nc(Nc3ccc(F)cc3)nc(N3CCCC3)n2)cc1	0.283%
CCNC(=O)COC(=O)/C=C/c1c(C)nn(Cc2cccc(OC)c2)c1Cl	-1.93%
COC(=O)c1ccccc1NC(=O)C1CCN(C(=O)N2CCOc3ccccc32)CC1	0.401%

SMILES	max response
O=C(Nc1ccc2c(c1)CCC2)c1ccc(Br)s1	72% (active)
CCC(C)(C)NC(=O)CN(Cc1cccs1)C(=O)CNS(=O)(=O)c1ccc(F)cc1	1.08%
COc1ccccc1-c1cnn2c(N3CCOCC3)cc(C)nc12	52% (active)
CCCCN1C(=O)/C(=C(/C#N)C(N)=O)c2ccccc21	-9.26%
CCNC(=O)CC1C(=O)N(c2ccc(OC)cc2)C(=S)N1CCc1ccncc1 (stereo not given)	-6.33%
Nc1nc(Nc2ccccc2)nc(NCCO)c1[N+](=O)[O-]	0.849%
O=C(NC1CCCC1)C(c1ccc(Cl)cc1)N(C(=O)c1csnn1)C1CC1 (stereo not given)	-3.62%
O=C(Oc1ccc(Br)cc1)c1cccnc1	7.39%
CCOc1ccc(NC(=O)[C@H](C)NC(=O)C2CC(=O)N(c3ccc(OC)cc3)C2)cc1 (stereo not given in full)	4.95%
CCOC(=O)c1c(NC(=S)NC(=O)/C=C/c2cccs2)sc(C)c1C	-0.873%
CC(NC(=O)COc1cccnc1[N+](=O)[O-])c1ccc(Cl)cc1Cl (stereo not given)	-5.73%
O=C(C1CC(=O)N(c2ccc(F)cc2)C1)N1CCN(c2ccccc2)CC1 (stereo not given)	-1.52%
CC(CCc1ccccc1)NC(=O)c1ccc(Br)o1 (stereo not given)	5.6%
Cc1cccc(NC(=O)C2CCN(C(=O)NC3CCCCC3)CC2)c1	-6.02%
COc1ccc(CCNC(=O)c2ccccc2OCc2ccccc2)cc1	-1.84%
CCCCC(=O)N/N=C(\C)CC(=O)Nc1cc(Cl)ccc1OC	-1.06%
COc1cccc(N(CC(=O)Nc2cccc(F)c2)S(C)(=O)=O)c1	-5.13%
CC(=O)c1cccc(NC(=O)C2COc3ccccc3O2)c1 (stereo not given)	23.2% (active)
COc1ccc(Cl)cc1C(=O)NCC#N	-1.71%
COc1ccc(CCNC2=CC(=O)CC(C)(C)C2)cc1	17%
CCCn1c(CCNc2nc(-c3ccc(OC)cc3)cs2)nc2ccccc21	6.09% (active)
S=C(NCCc1ccccc1)N1CCCCC1	60.3% (active)
COc1cc2ccccc2cc1C(=O)Nc1ccccc1C	29.7% (active)
Cc1ccc(N(C(=O)c2ccc(S(=O)(=O)N(C)C)cc2)C2C=CS(=O)(=O)C2)cc1 (stereo not given)	-2.02%

SMILES	max response
CCCc1nc2ccccc2c(C(=O)OCC(=O)c2ccc3c(c2)NC(=O)CO3)c1CC	-2.81%
Cn1c(CCNS(=O)(=O)c2ccc(F)cc2)nnc1SCc1cccnc1	-3.41%
Cc1ccc(-c2nc3ccccc3[nH]2)cc1N	34.2%
Oc1ccc(-c2cccc(-c3ccc(O)cc3)c2)cc1	29.3% (active)
COc1cccc(NC(=O)C2C(c3ccccc3)C2(Cl)Cl)c1 (stereo not given)	1.73%
CCOc1cccc(NC(=O)Cn2nc(-c3ccc4c(c3)OCCO4)ccc2=O)c1	-1.26%
Cc1ccc([N+](=O)[O-])c(OCCCNCC(C)O)c1 (stereo not given)	17.1%
O=C(N/N=C/c1cccc(O)c1)c1cc2c(ccc3ccccc32)o1	8.61%
CC1CCN(C(=O)c2cc3nc(C4CC4)cc(C(F)(F)F)n3n2)CC1	1.99%
NC1=NN(c2cccc(C(=O)O)c2)C(=O)C1	131% (active)
Cc1ccc2sc(NNC(=O)c3ccc4c(c3)OCCO4)nc2c1C	5.17%
Cc1cc(C)c(S(=O)(=O)N2CCOCC2)cc1C	1.22%
Cc1[nH]c2c(C(=O)N3CCCC(CCC(=O)NCc4ccccc4F)C3)cccc2c1C (stereo not given)	18.9% (active)
O=C(NCc1ccccn1)[C@]1(C(F)(F)F)C[C@H](CCc2ccccc2)CCCO1	-4.95%
CN(C)c1ccc(C(=S)N2CCN(C(=S)Nc3ccc(Cl)cc3)CC2)cc1	-2.08%
CCOC(=O)C1=C(CN2CCCCCC2)NC(=O)NC1c1cccc([N+](=O)[O-])c1 (stereo not given)	-4.55%
O=C(CN1CCN(CC(=O)Nc2ccc3c(c2)OCO3)CC1)Nc1ccc(F)cc1	-2.15%
Nc1nc(NC(=O)/C=C/c2ccccc2)nn1-c1ccccc1	-0.981%
COc1cccc(-c2coc3cc4oc(=O)c(CC(=O)O)c(C)c4cc23)c1	7.42%
CCn1c(=O)c2cc(C(=O)Nc3cccc(C(C)=O)c3)sc2c2ccccc21	-2.44%
Cc1cc2c(c(=O)n1C)C(C(C)C)C(C#N)=C(N)O2 (stereo not given)	-2.6%
COc1cc(CN2CCN(Cc3ccc(C)cc3)CC2)c([N+](=O)[O-])cc1OC	-2.69%
CCOc1ccc(-c2ccc(SCC(=O)N3CCOCC3)nn2)cc1	23.3%
COc1cccc(N(C(=O)CNC(=O)c2ccco2)C(C(=O)NC2CCCCC2)c2cccnc2)c1 (stereo not given)	-2.98%

SMILES	max response
FC(F)(F)c1cccc(N/N=C/c2ccccc2)c1	41.1% (active)
CSc1cccc(NC(=S)N(C(C)C)C(C)c2ccccn2)c1 (stereo not given)	9.01%
Cc1ccc(-n2ncc3c2CCCC3NC(=O)c2cnccn2)cc1C (stereo not given)	9.44%
COc1ccc(S(=O)(=O)NC(C)C(=O)Nc2cccc([N+](=O)[O-])c2)cc1 (stereo not given)	5.76%
CCCOC1CCCN(C(=O)c2cc(COc3cncc(Cl)c3)on2)C1 (stereo not given)	40.2% (active)
Cn1cnnc1SCC(=O)NNC(=O)COc1ccc(Br)cc1	-2.49%
CCOc1ccc(OCc2ccc(C(=O)Nc3cccc(C)n3)o2)cc1	21.2% (active)
O=C(O)CSc1c2c(nc3cc(C(=O)Nc4cccc(C(F)(F)F)c4)ccc13)CCCC2	-2.41%
Cc1cccc(OCC(=O)NCCCNC(=O)c2ccccn2)c1	-3.32%
C=CCC(NCc1ccco1)c1ccc(OC)cc1 (stereo not given)	1.37%
CSc1ncccc1C(=O)OCC(=O)N1CCOCC1	-5.04%
CCOC(=O)c1ccccc1NC(=O)CSc1nc2ccccc2c(=O)[nH]1	-3.39%
CC(C)=CCCC1(C)C=Cc2c(ccc3c2[nH]c2cc(O)c(C)cc23)O1 (stereo not given)	14% (active)
C/C(=N\NC(=O)c1cccnc1)c1ccc(-c2ccccc2)cc1	12.6% (active)
CC(C)(C)C(=O)c1cnc(Nc2ccccc2)s1	44.2% (active)
Cc1cc(=O)oc2c(C)c(OCC(=O)NCCN3CCOCC3)ccc12	7.13%
Cc1cccc(-n2c(C)cc(/C=N\NC(=O)c3cccs3)c2C)c1	56.1% (active)
Cc1nn(Cc2ccc(C(=O)N3N=C(C(F)F)CC3(O)C(F)F)cc2)c(C)c1[N+](=O)[O-] (stereo not given)	-2.42%
Cc1cccc(OCC(=O)Nc2ccc(C(=O)O)cc2NC(=O)COc2cccc(C)c2)c1	2.91%
Clc1ccc(-n2nnnc2-c2cnc(-c3ccccn3)nc2-c2cccs2)cc1	-3.52%
COC(=O)c1ccccc1NC(=O)CSc1nc2c(c(=O)[nH]1)CCC2	-0.834%
CCOC(=O)C1(CCOc2ccccc2)CCN(Cc2cc(OC)c(O)cc2Cl)CC1	-2.51%
CCc1cc(CNC(=O)CC2C(=O)NCCN2Cc2ccccc2C(F)(F)F)on1 (stereo not given)	-1.48%
